Experimental data from PubChem BioAssay (Tox21).
A number with no mark means an inactive call. Records with an inconclusive call do not appear. Where a call stands in place of a potency, no number is given. The source made the active and inactive calls. Unless noted, the call rests on the fitted dose curve; in most records, active means well fitted curve in the direction sought with a large enough effect in the repeat runs; inconclusive means weak or mixed curves; inactive means no such curve, though single readings can be large; an effect the other way counts as inactive or inconclusive.

Key:
[1] = qHTS assay to identify small molecule agonists of the hypoxia (HIF-1) signaling pathway - cell viability counter screen (AID 1224844; calls by dose curve; further: nearly all actives have a fitted effect of over 50% in size)
Outline: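 In this counter screen, HRE-bla ME-180 cell viability after 17 hrs of compound exposure at 37C was read by CellTiter-Glo luminescence, multiplexed with the beta-lactamase reporter measurement.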

[2] = qHTS assay to identify small molecule agonists of H2AX (AID 1224845; active means well fitted activation curve with a large enough effect in the signal ratio in the repeat runs, not every such curve was filed as active; the % refers to the signal ratio)
Outline: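 Phospho-H2AX Ser139 measured by HTRF (ex 320 nm; em 665 and 620 nm) after 24 hr antibody incubation. Compounds, 15 concentrations, 0.76% DMSO, were applied to CHO-K1 cells for 3hr at 37C before lysis.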

[3] = qHTS assay to identify small molecule agonists of the hypoxia (HIF-1) signaling pathway (AID 1224846; active means well fitted activation curve with a large enough effect in the signal ratio in the repeat runs, not every such curve was filed as active; the % refers to the signal ratio)
Outline: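 ME-180 HRE-bla reporter cells; compounds in DMSO, 17 h at 37C; read-out beta-lactamase via CCF4-AM FRET.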

[4] = qHTS assay to identify small molecule agonists of H2AX - cell viability counter screen (AID 1224847; calls by dose curve;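 further: wild-type CHO-K1 cells; top concentration of the series differs between compounds; nearly all actives have a fitted effect of over 30% in size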)
Outline: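 After overnight plating of 1000 CHO-K1 cells per well, a 15-concentration compound series was applied for 3 hr at 37C. Luminescence from CellTiter-Glo, read following 30 min at room temperature, reflected cell viability.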

[5] = qHTS RealTime-Glo MT Cell Viability Assay in HepG2 cells - 24 hour (AID 1224867); further: nearly all actives have a fitted effect of over 50% in size
Outline: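 Viability was tracked continuously by NanoLuc luminescence from prosubstrate reduced by living HepG2 cells, at successive time points over 40 h of compound exposure. Cells with reagent were preincubated 5 h at 37 °C before compound addition.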

[6] = qHTS RealTime-Glo MT Cell Viability Assay in HEK293 cells - 32 hour (AID 1224868); further: nearly all actives have a fitted effect of over 50% in size; further: potency means the concentration at half of the fitted maximal effect
Outline: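 Viability tracked continuously by luminescence as live cells reduce a prosubstrate for NanoLuc; HEK293 cells preincubated 5 h, compound-treated at 37 C, and read at 0, 8, 16, 24, 32 and 40 h.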

[7] = A CellTox Green Cytotoxicity Assay to monitor cytotoxicity in HEK293 cells - 0 hour (AID 1224869); further: nearly all actives have a fitted effect of over 50% in size
Outline: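 Real-time, in one plate: 600 HEK293 cells/well with dead-cell DNA dye, pinned compound after 5 h, 37 C incubation over 40 h; viable cells give no appreciable fluorescence.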

[8] = qHTS RealTime-Glo MT Cell Viability Assay in HepG2 cells - 40 hour (AID 1224870); further: nearly all actives have a fitted effect of over 50% in size; further: potency means the concentration at half of the fitted maximal effect
Outline: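 Real-time viability: cells seeded at 600 per well together with NanoLuc and cell-permeant prosubstrate, compounds added after 5 h incubation. Luminescence tracked at 0, 8, 16, 24, 32 and 40 h of exposure.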

[9] = qHTS assay to identify small molecule antagonists of the estrogen related receptor (ERR) signaling pathway from Tox21 library (AID 1224848); further: nearly all actives have a fitted effect of over 50% in size
Outline: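 Luciferase luminescence (ONE-Glo, 30 min room temperature) was the read-out. Cells of the NTP-supplied ERR line, 2,000 per well, were given 6 h at 37 C before compound addition in DMSO and 18 h exposure at 37 C.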

[10] = qHTS assay to identify small molecule agonists of the estrogen related receptor (ERR) signaling pathway from Tox21 library (AID 1224849; calls by dose curve; further: nearly all actives have a fitted effect of over 15% in size); details: ERR reporter cell line, ONE-Glo luciferase, 18 h; at 92.4 µM (top of the series) unless noted
Outline: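 Luciferase activity in ERR pathway reporter cells served as the agonist readout; exposure lasted 18 h at 37 C, with ONE-Glo detection after 30 min at room temperature.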

Row | Compound | Potency [1] | Potency [2] | outcome [3] | Potency [4] | Potency [5] | Potency [6] | Potency [7] | Potency [8] | Potency [9] | activity change, positive = activation [10]
1 | c1ccc(N2CCNCC2)cc1 | inactive | inactive | inactive | inactive | inactive | inactive | inactive | inactive | – | –
2 | Cc1cc(C)nc(Nc2ccccc2)n1 | inactive | inactive | inactive | inactive | inactive | inactive | inactive | inactive | inactive | –
3 | CCCCCCI | inactive | inactive | inactive | inactive | – | inactive | inactive | 24.6 µM (active) | inactive | -0.122%
4 | CC1CCC(=O)O1 (stereo not given) | inactive | inactive | inactive | inactive | inactive | inactive | – | inactive | inactive | -6.79%
5 | Cc1cc(C)c(C(=O)P(=O)(C(=O)c2c(C)cc(C)cc2C)c2ccccc2)c(C)c1 | inactive | inactive | inactive | inactive | inactive | inactive | inactive | inactive | inactive | -2.99%
6 | COP(=S)(OC)Oc1c(Cl)cc(C)cc1Cl | inactive | inactive | inactive | inactive | inactive | inactive | – | inactive | inactive | 0.872%
7 | Cc1ncc2n1-c1ccc(Cl)cc1C(c1ccccc1F)=NC2 | inactive | inactive | inactive | inactive | inactive | – | inactive | inactive | inactive | 12.1% [at 42.5 µM]
8 | OCCBr | inactive | inactive | inactive | inactive | inactive | inactive | inactive | inactive | – | –
9 | CCCCc1ccc(O)cc1 | inactive | inactive | inactive | inactive | inactive | 19.5 µM (active) | inactive | inactive | – | –
10 | CNC(=O)Oc1ccc(N(C)C)c(C)c1 | inactive | inactive | inactive | inactive | inactive | inactive | inactive | inactive | inactive | –
11 | CNNC | inactive | inactive | inactive | inactive | inactive | inactive | inactive | inactive | inactive | 6.11%
12 | COc1cc(OC)nc(NC(=O)NS(=O)(=O)c2ncccc2OCC(F)(F)F)n1 | inactive | inactive | inactive | inactive | inactive | inactive | – | inactive | inactive | 9.4%
13 | CCC1(c2ccccc2)C(=O)N=C(O)NC1=O (stereo not given) | inactive | inactive | inactive | inactive | inactive | inactive | inactive | inactive | – | –
14 | O=C1CN=C(c2ccccc2)c2cc([N+](=O)[O-])ccc2N1 | inactive | inactive | inactive | inactive | inactive | inactive | inactive | inactive | inactive | –
15 | NC(=S)C(N)=S | inactive | inactive | inactive | inactive | inactive | inactive | inactive | inactive | – | -20.6%
16 | COc1cccc(C(=O)NN(C(=O)c2cc(C)cc(C)c2)C(C)(C)C)c1C | inactive | inactive | inactive | inactive | – | inactive | inactive | inactive | – | -24.8%
17 | CCOC(=O)NC(=S)Nc1ccccc1NC(=S)NC(=O)OCC | inactive | inactive | inactive | inactive | inactive | – | inactive | inactive | inactive | 11.4% (active)
18 | [As]#[In] | inactive | inactive | inactive | inactive | inactive | – | inactive | inactive | inactive | 0.493%
19 | O=c1oc2ccccc2c(O)c1C1CCCc2ccccc21 (stereo not given) | inactive | inactive | inactive | inactive | inactive | inactive | inactive | inactive | – | -20.9%

Row | Compound | Potency [1] | Potency [2] | outcome [3] | Potency [4] | Potency [5] | Potency [6] | Potency [7] | Potency [8] | Potency [9] | activity change, positive = activation [10]
20 | CN(N=O)C(N)=O | inactive | inactive | inactive | inactive | inactive | inactive | inactive | inactive | – | –
21 | ClC(Cl)C(Cl)Cl | inactive | inactive | inactive | inactive | inactive | inactive | inactive | inactive | – | –
22 | CCc1cc2c(s1)-n1c(C)nnc1CN=C2c1ccccc1Cl | inactive | inactive | inactive | inactive | inactive | – | – | inactive | inactive | –
23 | ClC(Br)Br | inactive | inactive | inactive | inactive | inactive | inactive | – | inactive | inactive | 1.41%
24 | CC1COC2(c3ccccc3Cl)c3cc(Cl)ccc3NC(=O)CN12 (stereo not given) | inactive | inactive | inactive | inactive | inactive | – | inactive | inactive | – | -27.8% [at 42.5 µM]
25 | CCCCOC(=O)[C@@H](C)Oc1ccc(Oc2ccc(C#N)cc2F)cc1 | inactive | inactive | inactive | inactive | inactive | 21.7 µM (active) | inactive | inactive | inactive | -5.11%
26 | CC1=NNC(=O)N(/N=C/c2cccnc2)C1 | inactive | inactive | inactive | inactive | inactive | inactive | – | inactive | inactive | -0.152%
27 | CN(C)CCc1ccc(O)cc1 | inactive | inactive | inactive | inactive | inactive | – | inactive | inactive | inactive | 5.13% [at 42.5 µM]
28 | C#CCN1C(=O)COc2cc(F)c(N3C(=O)C4=C(CCCC4)C3=O)cc21 | inactive | inactive | inactive | inactive | inactive | inactive | inactive | inactive | – | -22.6%
29 | COC(=O)c1c(C(F)F)nc(C(F)(F)F)c(C2=NCCS2)c1CC(C)C | inactive | inactive | inactive | inactive | inactive | inactive | – | inactive | inactive | 1.38%
30 | NC(=O)c1cc([N+](=O)[O-])cc([N+](=O)[O-])c1 | inactive | inactive | inactive | inactive | inactive | inactive | inactive | inactive | – | –
31 | CCCCc1c(C)nc(NCC)[nH]c1=O | inactive | inactive | inactive | inactive | inactive | – | inactive | inactive | inactive | 5.33%
32 | [O]=[Cd] | inactive | inactive | inactive | inactive | inactive | inactive | inactive | inactive | – | -14%
33 | CCSC(=O)N(CC)C1CCCCC1 | inactive | inactive | inactive | inactive | inactive | inactive | inactive | inactive | – | –
34 | CC(=O)C(Cl)Cl | inactive | inactive | inactive | inactive | inactive | inactive | inactive | inactive | inactive | 4.96%
35 | C=CC1CC=CCC1 (stereo not given) | inactive | inactive | inactive | inactive | inactive | inactive | inactive | inactive | – | –
36 | CCC1(c2ccccc2)C(=O)NC(=O)NC1=O | inactive | inactive | inactive | inactive | inactive | inactive | inactive | inactive | – | –
37 | Cc1cccc(C#N)c1 | inactive | inactive | inactive | inactive | inactive | inactive | inactive | inactive | – | –
38 | c1cc2c(c(N3CCNCC3)c1)OCCO2 | inactive | inactive | inactive | inactive | inactive | inactive | inactive | inactive | – | –
